TRPM1 prom inh: MITF TRPM1 promoter inhibition in SK-MEL-5 cells; SK-MEL-5 TRPM1 promoter luciferase, 24 h; inhibition, % at 12.5 µM; hit rate 0.83% among 330,000; AID 488899;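 active means mean inhibition across replicates of 60% or more, whatever share of single replicates reaches that level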
HIF-2a inh: blocks HIF-2a reporter activity; 786-0 RCC cells HIF-2a reporter, luciferase luminescence, overnight; inhibition, % at 18.8 µM; hit rate 0.72% among 360,000;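 active means inhibition of the luminescence signal of 40% or more relative to plate controls, in a single-dose primary screen at 18.75 µM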
LMP1 NFkB inh: reduces LMP1-driven NF-kappaB luciferase signal. LMP1-induced NF-kappaB luciferase reporter cells, luminescence. inhibition, % at 12.5 µM. hit rate 0.69% among 350,000. AID 504558; in the data active means inhibition above about 41%
TROY NFkB inh: inhibitors of TROY-dependent NF-kB signaling; hit rate 0.98% among 360,000; AID 1347056; Q293 LMP1-TROYcd NF-kB luciferase reporter, 4 h; inhibition, % at 10 µM;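 active means compounds whose plate-normalised and pattern-corrected inhibition of the luciferase reporter signal at the single screening dose is 50% or more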
TWEAK Fn14 block: blocks TWEAK-Fn14 interaction in a reporter cell assay; TWEAK-stimulated Fn14 reporter cells, luciferase luminescence, 8 h; inhibition, % at 10 µM; hit rate 2% among 360,000; in the data active means inhibition above about 50%
Peg3 prom inh-1: reduces Peg3 promoter-driven luciferase expression in HeLa; HeLa PEG-Prom luciferase reporter, luminescence, overnight; hit rate 1.7% among 360,000; inhibition, % at 20 µM;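 active means inhibition of at least 50% at 20 µM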
Peg3 prom inh-2: confirmation of Peg3 promoter inhibitors; hit rate 84% among 1,300; inhibition, % at 20 µM; shares compounds with Peg3 prom inh-1; HeLa PEG-Prom luciferase reporter, luminescence, overnight;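 active means at 20 µM dose, 40% or more inhibition averaged across four replicates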
Mdm2 MdmX conf: confirmation of inhibitors of human Mdm2/MdmX interaction, set 2 | AID 504601 | shares compounds with HIF-2a inh | hit rate 99% among 740 | SaOS-2 split-luciferase Mdm2/MdmX complementation, luminescence | inhibition, % at 8 µM;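 active means mean inhibition of the luminescence signal across two replicates at or above 26 percent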
HIF-2a inh conf: confirmation of HIF-2a inhibitors; inhibition, % at 18.8 µM; 786-0 RCC cells, HIF-2a luciferase reporter luminescence, overnight; hit rate 56% among 1,800; AID 651580; shares compounds with HIF-2a inh;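 active means mean inhibition across four replicates of at least 40 percent at the single tested concentration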
HIF-1a counter: inhibits HIF-1a reporter, a counter-screen for HIF-2a inhibitors. shares compounds with HIF-2a inh. MiaPaCa-2 HIF-1a luciferase reporter, desferoxamine, overnight. inhibition, % at 18.8 µM. hit rate 72% among 1,800;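 active means mean inhibition of the reporter signal across four replicates at the single tested dose of 50% or more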
Numbers stand for hits; . = inactive; / = no result shown. Rows were chosen to be rich in hits. Some 4% of all compounds tested hit in one or more screens of this group.

SMILES | TRPM1 prom inh | HIF-2a inh | LMP1 NFkB inh | TROY NFkB inh | TWEAK Fn14 block | Peg3 prom inh-1 | Peg3 prom inh-2 | others
COc1cc(N)ccc1NC(=O)c1cc2ccccc2o1 | . | . | . | . | . | . | /
O=C(O)CN1C(=O)/C(=C\c2ccccc2OCc2ccc(Cl)cc2Cl)SC1=S | . | 66 | 44 | 80 | 97 | 55 | 65
COC(=O)Nc1nnc(-c2ccccc2Cl)s1 | . | . | . | . | . | . | /
CCC(=C(c1ccc(OC)cc1)c1ccc(OC)cc1)c1cn(CC(O)CN2CCN(C)CC2)c2ccccc12 (stereo not drawn) | 86 | . | . | . | . | 105 | 101
CCc1cc(C(=O)N/N=C/c2ccc(OC)cc2)c2ccccc2n1 | . | . | . | . | . | . | /
CCOc1ccc2[nH]c3c(NCCc4ccc(OC)c(OC)c4)ncnc3c2c1 | . | . | . | . | . | 66 | 65
Nc1cc2c(cc1Cl)-c1ccc(Cl)cc1C2 | / | . | / | . | . | . | /
COc1ccccc1Nc1nc(-c2sc(NC(=O)c3ccco3)nc2C)cs1 | . | . | . | . | . | 70 | 58
O=C(O)c1ccc2c(=O)n3c(nc2c1)/C(=C/c1ccccc1Br)CC3 | . | . | . | . | . | . | /
Cc1cccc(NC(=O)c2nc[nH]c2C(=O)N2CCN(c3ccccc3)CC2)c1 | . | . | . | . | . | . | /
CN(C)CCNc1ncnc2c1sc1nc(N3CCCC3)c3c(c12)CC(C)(C)OC3 | . | . | . | . | . | 57.2 | 67.5
COC(=O)C1(C(=O)OC)C[C@H](c2ccc(OC)cc2)N(Cc2ccccc2OC)[C@@H]1c1cccs1 | / | . | / | / | / | / | /
COc1ccc(C=O)cc1CSc1ncccc1C(=O)O | . | . | . | . | . | . | /
COC1=CC(=O)OC(c2cccc(Cl)c2)C1 (stereo not drawn) | / | . | / | / | / | / | /
O=C1C=CC(=O)N1c1ccccn1 | . | . | . | . | . | . | /
CC(=O)c1ccc(Nc2nc(C(N)Cc3ccc(Cl)cc3)cs2)cc1 (stereo not drawn) | / | . | / | . | . | 56 | 72
Cc1ccc2cc3c(N)c4c(C)ccc(C)c4nc3nc2c1 | . | . | . | . | . | 103.1 | 97.2
O=C1C(=O)N(CCCn2ccnc2)C(c2ccc([N+](=O)[O-])cc2)/C1=C(\O)c1ccc2c(c1)OCCO2 (stereo not drawn) | . | . | . | . | . | . | /
O=C1CCCCC1Sc1nnc(-c2ccc3c(c2)OCO3)o1 (stereo not drawn) | . | 69 | 56 | 87 | 104 | 85 | 74 | HIF-2a inh conf=86;HIF-1a counter=92
Cc1cc(/C=C2/NC(=O)N(Cc3ccccc3F)C2=O)c(C)n1C(C)C | . | . | . | . | . | . | /
CCN(CC)c1ccc(NC(=O)Cn2c(C(C)NC(=O)c3ccccc3)nc3ccccc32)cc1 (stereo not drawn) | . | . | . | . | . | 78.5 | .
O=C1C[C@@H]2c3c(cccc3CN1Cc1ccccc1F)C[C@@H](O)[C@H]2O | . | . | . | . | . | . | /
O=C(NC1CCCCCC1)c1c2c(nc3ccccc13)CCN(Cc1ccccc1)C2 | . | . | . | . | . | . | /
Cc1c(C(=O)Nc2ccc(S(=O)(=O)N(C)C3CCN(C)CC3)cc2)oc2c(Cl)cccc12 | 79.3 | . | . | . | . | 99.3 | 98.7
NC(=O)SCC(=O)Nc1ccc(Cl)c(Cl)c1 | . | . | . | . | . | 66 | .
SMILES | TRPM1 prom inh | HIF-2a inh | LMP1 NFkB inh | TROY NFkB inh | TWEAK Fn14 block | Peg3 prom inh-1 | Peg3 prom inh-2 | others
Cc1[nH]n(-c2nc(-c3ccc(Cl)cc3)cs2)c(=O)c1N=Nc1ccc(O)cc1 | . | . | . | . | 88 | 54 | .
C/C(=N\NC(=O)c1nnn(-c2nonc2N)c1-c1ccccc1)c1ccccc1O | . | . | . | . | . | 73 | 67 | Mdm2 MdmX conf=84
c1ccc2[nH]c3cc4ncnc4cc3nc2c1 | . | . | . | . | . | . | /
Cc1ccc2nc(NC(=O)c3ccco3)sc2c1 | . | 48 | 53 | 62 | 98 | 69 | . | HIF-2a inh conf=71;HIF-1a counter=68
O=C(CSc1nnc(-c2ccccc2Br)o1)N1CCOCC1 | . | . | . | . | . | . | /
CCOc1cc(/C=N/N=C/c2ccc(O)c(OCC)c2)ccc1O | . | . | . | . | . | . | /
CC(C)COc1ccc(C(=O)Nc2ccc(NC(=O)c3ccco3)cc2)cc1 | . | . | . | . | . | 77 | .
CN1OC[C@@H]2CN[C@H](c3ccc(-c4cc5ccccc5o4)cc3)C[C@@H]21 | / | 90 | 80 | 90 | 106 | 89 | 90 | HIF-2a inh conf=96;HIF-1a counter=98
CCCN1CCC(C)(C(=O)Nc2cccc(OC(C)C)c2)C1 (stereo not drawn) | / | . | / | . | . | . | /
c1ccc(-c2noc(-c3ccc4c(c3)OCO4)n2)nc1 | 92 | 80 | 78 | 85 | 101 | 87 | 81 | HIF-2a inh conf=85;HIF-1a counter=87
CC(=O)C(=Cc1cccc(C#N)c1)C(=O)c1ccccc1 | / | 94 | / | . | 77 | 104 | . | HIF-2a inh conf=.;HIF-1a counter=87
O=C(c1cccnc1)N1CCC2CC1c1c(Cl)cccc12 (stereo not drawn) | / | . | . | . | . | . | /
COc1ccccc1C(=O)Nc1nc2ccccc2[nH]1 | 96 | 93 | 88 | 89 | 107 | 98 | 92
CC(C)N(C)c1ncnc2c1ncn2[C@H]1CN(Cc2ccc(-c3ccccc3)cc2)C[C@@H](CO)O1 | / | . | / | . | . | . | /
COc1cc(C=NO)nc(-c2ccccn2)c1 | 79.2 | . | 57.1 | . | . | 52.2 | 64.6
COc1ccc([C@H]2CC(=O)C=C(c3cc(Cl)ccc3C)C2)cc1 | . | . | . | . | . | . | /
Cc1cc(C)c(CN2CCN(CCCn3cnc(C(=O)Nc4ccc(C)c(C)c4)n3)CC2)c(C)c1 | 84 | . | . | . | . | 98 | 97
O=C(CSc1nnc(-c2ccccc2Cl)n1Cc1ccco1)Nc1ccc2c(c1)OCCO2 | . | . | . | . | . | . | /

Screening data from PubChem BioAssay.
